From PubChem BioAssay (NCI)
Where “and” joins values, the source holds several entries; their conditions need not be identical. Identical values can stand only once. Compounds without any hit were thinned out: in the full panel of roughly 83,000, 20% have a hit.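 Method: cells in 96-well plates; compound added at one concentration; 48 h incubation; percent growth measured; values under 10 scored active.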 Unmarked numbers belong to inactive results. Calls of active or inactive are those of the source.

system: HL-60(TB) leukemia; assay: NCI-60 one-dose screen, 48 h (100 = growth as untreated, 0 = no growth, -100 = all killed); conditions: 10 µM unless noted

Row | Structure (SMILES) | growth
1 | Clc1ccc(C2c3ccccc3-c3nccn32)c(Cl)c1 (centres undefined) | 48.6%
2 | O=C(O)c1ccc(OCc2ccccc2)cc1 | 103%
3 | COc1ccc(Cc2cc(-c3ccccc3)nn(Cc3ccccc3)c2=O)cc1OC | 25.8%
4 | O=C1c2cccnc2C(=O)c2c1c(C(=O)NCCn1ccnc1)c1ccccn21 | 0.989% (active)
5 | CCOc1ccc(N(C)c2ccc(/C=C/C3=[N+](C)c4ccccc4C3(C)C)cc2)cc1 | -43.5% (active)
6 | CCCCCCC1N=C(N)N=C(N)N1c1cccc(Cl)c1 (centres undefined) | 44.3%
7 | CCn1cc(C(=O)O)c(=O)c2cc(F)c(N3CCN(CC(=O)Nc4ccc(C(C)=O)cc4)CC3)cc21 | 95.7%
8 | COc1ccc(-c2n[nH]nc2-c2cc(OC)c(OC)c(OC)c2)cc1 | -8.64% (active)
9 | COc1cnc2c(c1)C(=O)c1c-2n(CCCN2CCN(C)CC2)c(=O)c2cc([N+](=O)[O-])ccc12 | -54% (active)
10 | COc1ccc(Oc2ccccc2NC(=O)CNC(=O)c2cccc3ccccc23)cc1 | -22.8% [5 µM] (active)
11 | CCOC(=O)C(=Cc1cccc(Cl)c1)C(=O)OCC | -2% (active)
12 | Cc1ccc2cccc([N+](=O)[O-])c2n1 | 93.2% and 94.6%
13 | Nc1nc(N)c(C=Nc2ccc(Br)cc2)c(Nc2ccc(Br)cc2)n1 | 90%
14 | CN(CCNCc1ccccn1)CCNCc1ccccn1 | 6% (active)
15 | CC[C@]12C=CCN3CC[C@@]4(c5cc(NC(=O)CCC(=O)O[C@H]6CC[C@H]7[C@@H]8CCC9=CC(=O)CC[C@@H]9[C@H]8CC[C@]67C)c(OC)cc5N(C)[C@H]4[C@@](O)(C(=O)OC)[C@@H]1OC(C)=O)[C@@H]32 | 62.5%
16 | COc1ccc(/C=N/NC(=O)CCN2c3ccccc3Sc3ccccc32)cc1 | 82%
17 | CN1CC[C@@H](c2c(O)cc(O)c3c(=O)cc(-c4ccccc4Cl)oc23)[C@@H](O)C1 | -29.1% (active)
18 | Cc1c2c(cc[n+]1Cc1ccc(F)cc1)c1ccc(OCc3cccc(F)c3)cc1n2Cc1cccc(F)c1 | -49.3% (active)
19 | O=C1NC(c2ccc(F)cc2)N=C2C(c3ccccc3)=NOC12 (centres undefined) | 101%
20 | CC1=C(/C=C/C(C)=C/C=C/C(C)=C/C(=O)O)C(C)(C)CCC1 | 79.2% and 46.2% and 67%

Row | Structure (SMILES) | growth
21 | C=C(C)[C@@H]1CC[C@]2(C=O)CC[C@]3(C)[C@H](CC[C@@H]4[C@@]5(C)CCCNC(C)(C)[C@@H]5CC[C@]43C)[C@@H]12 | 7.59% (active)
22 | O=C1Nc2ccc(Br)cc2/C1=N/c1n[nH]c(=S)s1 | 99.2%
23 | O=[N+]([O-])c1cccc(N=C(Nc2cccc([N+](=O)[O-])c2)c2ccccc2)c1 | 102%
24 | COc1ccccc1OC(=O)Oc1ccccc1OC | 101% and 98.4%
25 | COc1cc(/C=C\c2cc(/C=C\c3ccc(O)c(OC)c3)n(C(=O)COc3ccc(Cl)cc3Cl)n2)ccc1O | -18.7% (active)
26 | COc1cc(NC(C)CCCN)c2nccc(C)c2c1OC (centres undefined) | -3.41% (active)
27 | O=C(Nc1ccccc1)Nc1cccc(-n2cc(-c3ccncc3)c(-c3ccc(O)c(Cl)c3)n2)c1 | 37.5%
28 | COc1ccc(-n2c(-c3ccccc3)c(-c3ccccc3)c3c(SCC(=O)N/N=C/c4ccc(Cl)cc4)ncnc32)cc1 | 103%
29 | O=C1NC(=O)N(Cc2ccccc2)CC1Br (centres undefined) | 56.4%
30 | CC(=O)OC(OC(C)=O)C1CCCO1 (centres undefined) | 147%
31 | COc1ccccc1CNCCCN1C(=O)c2ccc3c4c(ccc(c24)C1=O)C(=O)N(CCCNCCCCNCCCCN)C3=O | -37.8% (active)
32 | O=S(=O)(O)C1(O)CCCCC1 | 87.6%
33 | CN1CCN(C2=Nc3ccccc3Oc3ccc(Cl)cc32)CC1 | 91.8%
34 | c1cnc2[nH]cc(-c3csc(-c4cn(CCCN5CCOCC5)c5ccccc45)n3)c2c1 | 35.8%
35 | Cc1ccc(NC(=O)NC(=O)CSc2nc3ccccc3nc2C)cc1 | 67.9%
36 | CC(C)(C#N)c1cc(F)cc(C(=O)Nc2cc(Nc3ncccc3-c3ncnc4nc[nH]c34)ccc2F)c1 | 13.9%
37 | CC(NC(N)=S)c1ccccc1 (centres undefined) | 96.7%
38 | Nc1cc(-c2nc3sccn3c2-c2ccnc(NCCCNS(=O)(=O)c3ccc(F)cc3)n2)ccc1F | 63.6%
39 | Cc1cc(C(=O)NN)c(C#N)c(=O)[nH]1 | 111%
